An excerpt weighted towards active compounds, which were near 2.7% of everything screened.
gsp antagonist: antagonizes gsp, the McCune-Albright syndrome mutation. gsp-mutant cells, cAMP HTRF, 30 min. Potency, µM (titrated, usually from 76.9 µM), usual class: inhibitors. 340,000 compounds, 0.4% hits. AID 624288; calls by dose curve; cell line not stated here;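 also: intracellular cAMP measured with PDE inhibitor Ro 20-1724 present during compound exposure; nearly all actives have a fitted effect of over 65% in size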
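Measurement of cellular cAMP by homogeneous time-resolved fluorescence following a 30 min compound exposure at 37C. The PDE inhibitor […] was present throughout; the assay buffer was DPBS with 0.05% BSA and 0.005% Tween 20.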
RXFP1 ag: agonists of human relaxin receptor RXFP1. Potency, µM (doses to about 57.5 µM), usual class: activators. HEK293T-RXFP1 cAMP TR-FRET, 30 min; response scale: percent of porcine relaxin response, buffer zero. 370,000 compounds, 0.3% hits. AID 2676; active = well fitted activation curve with a large enough effect; inconclusive = small, poorly fitted or top-dose-only effect; also: nearly all actives have a fitted effect of over 60% in size
Target sequence (Q9HBX9 whole entry, looked up): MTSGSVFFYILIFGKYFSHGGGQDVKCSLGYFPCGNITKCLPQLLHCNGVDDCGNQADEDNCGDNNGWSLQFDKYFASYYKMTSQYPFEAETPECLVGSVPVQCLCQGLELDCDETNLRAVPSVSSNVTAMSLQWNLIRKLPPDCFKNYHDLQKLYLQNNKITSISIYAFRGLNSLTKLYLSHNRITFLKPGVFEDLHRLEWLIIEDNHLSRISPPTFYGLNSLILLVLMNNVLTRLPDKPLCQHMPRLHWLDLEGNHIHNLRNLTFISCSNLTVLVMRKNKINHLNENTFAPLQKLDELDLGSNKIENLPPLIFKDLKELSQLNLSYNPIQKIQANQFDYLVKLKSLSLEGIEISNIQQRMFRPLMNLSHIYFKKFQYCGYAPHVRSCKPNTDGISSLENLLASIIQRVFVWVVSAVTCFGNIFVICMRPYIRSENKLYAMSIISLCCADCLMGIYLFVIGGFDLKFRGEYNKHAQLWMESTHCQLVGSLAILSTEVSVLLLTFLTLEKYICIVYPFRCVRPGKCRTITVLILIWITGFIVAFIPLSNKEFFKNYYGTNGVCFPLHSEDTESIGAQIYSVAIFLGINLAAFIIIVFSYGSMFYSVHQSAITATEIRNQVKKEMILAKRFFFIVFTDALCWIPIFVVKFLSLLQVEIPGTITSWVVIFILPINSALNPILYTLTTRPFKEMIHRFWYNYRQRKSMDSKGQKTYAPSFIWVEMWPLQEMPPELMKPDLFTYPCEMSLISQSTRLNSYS
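HEK293 cells stably expressing RXFP1, treated 30 min at 37C with compounds plus PDE4 inhibitor Ro 20174; cAMP measured by HTRF TR-FRET. Normalized to buffer and 29 nM porcine relaxin; EC50 by Hill fit.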
Akt phos inh: blocks phosphorylation of Akt | 360,000 compounds, 0.32% hits | Neuro2A IGF-stimulated pAkt S473 HTRF, 20 min; hits give low values | AID 651550 | activity change, % for hits at 50 µM; in the data active = activity change below about -80%; inconclusive = mostly about -51% to -80%
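Neuro2A cells in DMEM with 0.5% FBS, overnight at 37 deg C, given compound at single 50 µM final, then IGF (6 nM final) for 20 min at 37 deg C. Lysed; phospho-Akt Ser473 by HTRF after 24 h, 665/615 ratio.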
ClpP mod: qHTS Assay for Activators of ClpP | purified B. subtilis ClpP, FRET peptide cleavage, 20 min | Potency, µM (titrated, usually from 57.5 µM) | 340,000 compounds, 1.9% hits | AID 651965, 2013; active = well fitted falling curve with a large enough effect; inconclusive = small, poorly fitted or top-dose-only effect; inactive = no such curve, though single readings can be large or run the other way; also: the source files actives as falling curves though it sought activators and does not explain the sign; nearly all actives have a fitted effect of over 65% in size
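Buffer: 100 mM Tris/HCl pH8, 100 mM KCl, 0.05% low protease BSA, 2.5% glycerol, 0.01% Tween-20. ClpP 10 microg/mL final; 20 min RT; delta FRET normalized to ADEP and DMSO controls.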
gsp ag: activates gsp, the McCune-Albright syndrome mutation; AID 624287; 340,000 compounds, 0.13% hits; Potency, µM (titrated, usually from 76.9 µM), actives largely listed as activators; gsp mutant cells, cAMP HTRF, 30 min; active = well fitted activation curve with a large enough effect; inconclusive = small, poorly fitted or top-dose-only effect, or another doubt; inactive = no such curve, though single readings can be large or run the other way; cell line not stated here;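 also: phosphodiesterase inhibitor Ro 20-1724 added with compounds to block cAMP breakdown; nearly all actives have a fitted effect of over 60% in size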
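Cells in DMEM/10% FBS with G418 were pretreated with compounds in DMSO plus […] (300 uM stock) for 30 min at 37C. cAMP was measured by HTRF (cAMP-d2 plus anti-cAMP antibody-K) after 30 min at room temperature.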
RXFP1 antagonist: antagonists of human relaxin receptor RXFP1; Q9HBX9; HEK293-RXFP1, relaxin-stimulated cAMP HTRF, 30 min; hits give low values; activity change, negative = inhibition, % at 57.5 µM; 350,000 compounds, 0.59% hits; AID 1259400;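 active = activity change of -60% or lower, but not beyond a set lower limit; inconclusive = change between -60% and -40%, or beyond the set limit; inactive = change above -40%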
Numbers stand for hits; 0 = inactive; ? = inconclusive; - = no result shown; ! = a repeat was not active; [ ] = remark or other dose.

SMILES | gsp antagonist | RXFP1 ag | Akt phos inh | ClpP mod | gsp ag | RXFP1 antagonist
O=P(CCCCCCCCCP(=O)(c1ccccc1)c1ccccc1)(c1ccccc1)c1ccccc1 | 40µM | 0 | 0 | 0 | 0 | -72
CC1Cc2cc(S(=O)(=O)CCC(=O)Nc3ccc(OC(F)(F)F)cc3)ccc2N1C(=O)C1CC1 (configuration not stated) | - | 0 | - | 0 | - | 0
COC(=O)C1=CN(Cc2ccc(OC)cc2)C=C(C(=O)OC)C1c1cccs1 | ? | 0 | 0 | - | 0 | 0
CCOC(=O)CSC1=NC(=O)/C(=C\c2ccc(Cl)cc2)S1 | 31.6µM | 0 | 0 | 0 | 0 | 0
O=C(NNC(=O)c1ccccc1OCc1ccc(F)cc1)c1ccncc1 | 0 | 0 | 0 | - | 0[15.4 µM] | 0
Cc1ccc2ccccc2c1C(O)c1ncc(-c2ccccc2)[nH]1 (configuration not stated) | - | - | 0 | 0 | - | -
CCCC(=O)N1CCc2cc(OC)c(OC)cc2C1COc1ccc2c(C)cc(=O)oc2c1 (configuration not stated) | - | 0 | - | 0 | - | 0
O=[N+]([O-])c1ccc(C=NNC(=S)Nc2ccc(F)cc2)cc1 | 0 | - | 0 | - | 0 | 0
CCOC(=O)C(=CNc1nc(-c2ccccc2)c(C(=O)Nc2ccc(-c3ccccc3)cc2)s1)C(=O)OCC | 0 | 0 | 0 | 12.6µM | 0 | 0
CC(C)C[C@H]1CNC(=O)C(=O)N1C[C@@H]1CCCN1C[C@H](Cc1ccc(O)cc1)N1C[C@H](Cc2ccccc2)N(CC2CCCCC2)C(=O)C1=O | - | - | 0 | 0 | - | -
COc1ccc(C(CCNCc2ccccc2)c2ccc(F)cc2)cc1 (configuration not stated) | 0 | 0 | 0 | 0 | 0 | 0
COCc1cc(C)nc2sc(C(=O)Nc3nccs3)c(N)c12 | 0 | 0 | 0 | 0 | ? | -
CNC(=O)c1ccccc1NC(=O)c1cccc(S(=O)(=O)N2CCC(C)CC2)c1 | 0 | 0 | 0 | 0 | ? | 0
CC(=O)c1cccc(NC(=O)N2CCC(NC(=O)C3CCCCC3)CC2)c1 | 0 | 0 | 0 | 0 | 0[15.4 µM] | 0
O=C(Nc1cccc(S(=O)(=O)C(F)F)c1)c1ccc(Cl)c(S(=O)(=O)N2CCOCC2)c1 | 28µM | 0 | 0 | 0 | 0 | 0
COC(=O)c1[nH]c2ccc(Cl)cc2c1NC(=O)CCN1CCN(C2CCCCC2)CC1 | 0 | 0 | 0 | 0 | 0 | 0
CCCCCC(=O)Nc1ccc(C(=O)CN2C(=O)NC3(CCCCCC3)C2=O)cc1 | 0 | 0 | 0 | - | 0[15.4 µM] | -90
Clc1nc(Nc2ccccc2)nc(Nc2ccccc2)n1 | 0 | 0 | 0 | 31.6µM | 0[15.4 µM] | 0
CCn1c(SCC(=O)NC2CCCCC2)nnc1-c1cccs1 | 0 | 0 | -98% | 0 | ? | 0
CC(=O)C1=C(C)NC(SCC(=O)c2ccc(F)cc2)=C(C#N)C1CC(C)C (configuration not stated) | 0 | 0 | 0 | 0 | 0 | 0
O=C1c2cccc3cccc(c23)C(=O)N1c1nncs1 | 0 | 0 | - | 15.8µM | ? | 0
O=C(CCC(=O)N1CCCC(Nc2ccccc2)C1)c1ccc(F)cc1 (configuration not stated) | 0 | 0 | 0 | - | 0 | 0
CC[C@@]1(C(=O)OC)N[C@H](CN(C)S(=O)(=O)c2ccc(C(C)(C)C)cc2)[C@@H]2C(=O)N(C)C(=O)[C@@H]21 | 0 | - | 0 | 0 | - | -
O=C(Nc1ccccn1)c1ccc(Br)c(S(=O)(=O)N2CCCC2)c1 | 0 | 0 | 0 | 0 | 0 | 0
C=CCNc1ncnc2c1[nH]c1ccc(Cl)cc12 | 0 | 0 | 0 | 28.2µM | 0 | 0
SMILES | gsp antagonist | RXFP1 ag | Akt phos inh | ClpP mod | gsp ag | RXFP1 antagonist
COC(=O)C1=C(C)NC2=C(C(=O)CCC2)C1c1cccs1 (configuration not stated) | - | 0 | - | - | - | -
CCCSc1cc(N2CCN(C)CC2)nc(-c2ccc(OC)cc2)n1 | 0 | 0 | -89% | 0 | 0 | 0
O=C1c2cccc3cccc(c23)C(=O)N1c1ccc(O)cc1 | 0 | 0 | 0 | 0 | 0 | 0
Cc1cccc(C(=O)Nc2ccc(-c3nc4ccccc4s3)cc2Cl)c1 | - | 0 | - | 25µM | - | 0
CCCNc1cc(C)c(C#N)c2nc3ccccc3n12 | 0 | 0 | 0 | 2.8µM | ? | 0
COc1ccc(-c2cncnc2-c2ccc(OC)cc2O)cc1 | 0 | 0 | 0 | 0 | 0 | 0
COc1cc(-c2cc(OC)c3c(C)oc(C)c3c(=O)c2)ccc1OC(=O)c1cccc(Cl)c1 | - | 0 | - | 0 | - | -76
Cc1ccc(Cl)c2c1=NC(=O)C=2c1[nH]c(=S)[nH]c1O | 0 | 0 | 0 | - | ? | -108.6
COC(=O)c1ccc2c(c1)C(=O)N(C1CCCCC1)C2=O | 0 | 0 | 0 | 0 | 0 | 0
CCOC(=O)c1c(C)[nH]c(C)c1S(=O)(=O)N1CCN(c2ccccc2OC)CC1 | - | 0 | - | 0 | - | 0
Cc1ccccc1C1N=C2Oc3ccccc3C=C2C(=O)N1 (configuration not stated) | - | - | 0 | 0 | - | -
CNc1ccc(/C=C(\C#N)C(=O)Nc2ccccn2)cc1[N+](=O)[O-] | 0 | 18µM | 0 | - | 0[15.4 µM] | 0
CC1CN(c2cc(-c3ccccc3)c3ccccc3n2)CC(C)O1 (configuration not stated) | 0 | 0 | 0 | 25µM | 0 | 0
COc1cc(C2Nc3ccccc3C(=O)N2Cc2ccco2)ccc1O (configuration not stated) | - | - | - | 0 | - | -
CCCS(=O)(=O)NC(=O)C1(C)CCN(C(=O)c2ccc(OC)cc2)C1 (configuration not stated) | - | - | 0 | 0 | - | -
c1ccc(CN2CCN(C(c3ccccc3)c3ccccc3)CC2)cc1 | 0 | 0 | 0 | 0 | 0[15.4 µM] | -104
Cc1ccc(NC(=O)C2CCN(S(=O)(=O)c3c(C)noc3/C=C/N(C)C)CC2)cc1 | 0 | 0 | 0 | 0 | ? | -112
O=C(C[N+]12CCCc3cccc(c31)CCC2)c1ccc(Cl)c2ccccc12 | - | - | - | 0 | - | -
CCN1CCc2c(C#N)c(N3CCOCC3)nc(N3CCOCC3)c2C1 | 0 | 0 | 0 | ? | 0 | 0
CCNc1nc(C)c2cc(Br)c(=O)n(CC)c2n1 | 0 | ? | -104% | ? | 20µM | 0
O=C(O)COc1ccc2nsnc2c1Cl | ? | 0 | 0 | 14µM | 0 | -
O=C(Nc1c(-c2ccccc2)nc2sccn12)c1ccccc1 | 0 | 0 | -106% | 0 | 0 | 0
Cc1cccc(-n2c(-c3csc4ccccc34)n[nH]c2=S)c1 | 0 | 0 | 0 | ? | 0 | -117
CC(=O)c1c(O)c(C)c(-c2ccccc2)n(-c2ccccc2)c1=O | 0 | 0 | 0 | 22.4µM | 0 | 0
CCc1ccc(NCc2cc3cc4c(cc3n(CC(=O)Nc3ccccc3C)c2=O)OCCO4)cc1 | - | 0 | - | 0 | - | -
CC(C)c1nnc(NC(=O)c2nc(S(=O)(=O)Cc3ccccc3)ncc2Cl)s1 | 25µM | 0 | 0 | 0 | 0[15.4 µM] | -72!
